# Reference: PubChem BioAssay AID463173 (ICCB-Longwood Screening Facility, Harvard Medical School, 2010)
# Hit rate of the full screen: of about 52,000 compounds, about 4,300 (8.3%) were called active. Shown is part of a subset that was picked to be rich in actives. Unmarked numbers belong to inactive results. No stated cut-off is given here; in the data, active means survival mostly below about 52% (no sharp cut-off); inactive means mostly above about 56%.
# System: DeltatarO mutant
# Assay: growth inhibition of S. aureus wild type versus tarO mutant, primary screen, teichoic acid synthesis inhibitors, RN4220, OD600 (AID 463173)
# Settings: OD600, 18 h, active compounds read low, screened at 18.75 µg/mL (by protocol)
row,SMILES,survival
1,CC(=O)N1CCc2cc(Br)cc(S(=O)(=O)CCC(=O)NCCc3ccc(Cl)cc3)c21,44% (active)
2,Fc1ccc(Nc2nc3nonc3nc2Nc2cccc(C(F)(F)F)c2)cc1,-2% (active)
3,Cc1ccc2nc(C)cc(C(=O)O)c2c1,99%
4,CC(C)c1nn2c(=O)cc(COC(=O)c3ccccc3NC(=O)C3CCCCC3)nc2s1,90%
5,O=C(NCc1ccco1)C1CCN(C(=O)N2CCOc3ccccc32)CC1,80%
6,Cc1ccc2nc(Cl)c3cc(C(=O)NC4CCCCCC4)sc3c2c1,102%
7,Cc1cccc(CNC(=O)CN2C(=O)CCn3nc(-c4cn(C)c5ccccc45)cc32)c1,119%
8,O=C(NC1CCCC1)c1ccc(CSc2nc3cccnc3n2Cc2ccccc2F)cc1,37% (active)
9,COc1cccc(OCC(=O)NC2CC(=O)N(c3cccc(OC)c3)C2)c1 (centres undefined),106%
10,CC(C)N(C(=O)CSc1nnc(Cc2csc(Nc3ccccc3)n2)o1)C(C)C,69%
11,O=C(CNS(=O)(=O)c1cccs1)N1CCN(c2ccccc2Cl)CC1,45% (active)
12,CCOc1ccc(Nc2c(S(=O)(=O)c3ccc(C)cc3)cnc3ccc(F)cc23)cc1,64%
13,COc1ccc(OC)c(NC(=O)c2ccc3c(SCC(=O)O)c4c(nc3c2)CCCC4)c1,64%
14,COc1ccc(-c2nc3cc(NC(=O)COc4ccc(C)c(C)c4)ccc3o2)cc1,84%
15,COc1ccc(OC)c(CNc2ncnc3onc(-c4ccc(Cl)cc4)c23)c1,53%
16,CCCC(=O)Nc1cc(-c2nc3cccnc3s2)ccc1C,109%
17,CCOc1ccccc1NC(=O)c1cc2cc3cc(C)ccc3nc2s1,91%

row,SMILES,survival
1,Cc1ccc(CSCCNC(=O)CN(c2cccc(C)c2C)S(=O)(=O)c2ccccc2)cc1,52%
2,Cc1ccc(N(Cc2cccs2)C(=O)C(C)Oc2ccc(Cl)c(C)c2)cc1 (centres undefined),58%
3,NC1CCC(c2ccccc2)CC1 (centres undefined),78%
4,CC(C)Oc1ccccc1NC(=O)CSc1nccn1C,60%
5,Oc1cc2ccsc2c2ccccc12,9% (active)
6,O=C(CSc1nc2c(c(=O)[nH]1)CCC2)Nc1ccccc1C(F)(F)F,72%
7,CCc1ccccc1NC(=O)c1ccc2nc(C(C)C)oc2c1,73%
8,CCOc1ccc(OCC)c(NC(=O)CN(C)S(=O)(=O)c2ccc3[nH]c(=O)oc3c2)c1,85%
9,CCc1ccccc1N(C)C(=O)c1cc2c(Cl)nc3ccc(C)cc3c2s1,-4% (active)
10,COc1ccc(-n2c(=O)c3c4c(sc3n(Cc3ccc(F)cc3)c2=O)CCCC4)c(OC)c1,47%
11,COc1ccc(NC(=O)CCSc2nc(-c3ccc(OC)cc3)cc(C(F)(F)F)n2)cc1,70%
12,COc1ccc(-c2nc3sc(CCNC(=O)c4ccc(Br)o4)c(C)n3n2)cc1,92%
13,Cc1ccc(NC(=O)/C(C#N)=C/c2ccc(C(C)C)cc2)cc1C,81%
14,Cc1cc(C)c(-c2csc(-c3cc4ccccc4oc3=O)n2)cc1C,31% (active)
15,COc1cn(CC(=O)Nc2cccc(C)c2)c(CN2CCCCC2)cc1=O,85%
16,COc1cc(C(=O)OCc2cc(=O)n3ccsc3n2)cc(OC)c1OC,-2% (active)
17,CCC1CCCCN1S(=O)(=O)c1ccc(NC(=O)c2cc(=O)c3c(C)cc(C)cc3o2)cc1 (centres undefined),45%
